Compounds without any hit were thinned out: in the full panel of roughly 83,000, 20% have a hit.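 Activity criterion: percent growth below 10, measured after cells in 96-well plates were exposed to a single compound concentration for 48 hours.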 A number with no mark means an inactive call. The source made the active and inactive calls.
Key:
Assay in all cases: NCI-60 one-dose screen, 48 h (100 = growth as untreated, 0 = no growth, -100 = all killed)
Settings in all cases: 10 µM unless noted
NCI-H23 lung = system: NCI-H23 lung
NCI-H226 lung = system: NCI-H226 lung
NCI-H322M lung = system: NCI-H322M lung
HOP-62 NSCLC = system: HOP-62 NSCLC
NCI-H460 lung = system: NCI-H460 lung
HOP-92 NSCLC = system: HOP-92 NSCLC
NCI-H522 lung = system: NCI-H522 lung
A549/ATCC NSCLC = system: A549/ATCC NSCLC
786-0 renal = system: 786-0 renal
COLO 205 colon = system: COLO 205 colon
DU-145 prostate = system: DU-145 prostate
K-562 leukemia = system: K-562 leukemia
MALME-3M melanoma = system: MALME-3M melanoma
MDA-MB-231 breast = system: MDA-MB-231 breast
RXF 393 renal = system: RXF 393 renal
SF-268 CNS = system: SF-268 CNS
SF-295 CNS = system: SF-295 CNS
SF-539 CNS = system: SF-539 CNS
UACC-257 melanoma = system: UACC-257 melanoma
M14 melanoma = system: M14 melanoma

With COC(=O)c1ccc([N+](=O)[O-])c(C)c1 as the compound, how does the growth (NCI-H23 lung) read?
The growth was 107%.

And the growth (NCI-H226 lung)?
The growth was 102%.

What about the growth (NCI-H322M lung) of the same compound?
Its growth is 93.2%.

And the growth (HOP-62 NSCLC)?
Its growth is 98.5%.

What about the growth (NCI-H460 lung) of the same compound?
The growth was 105%.

And the growth (HOP-92 NSCLC)?
Its growth is 90.4%.

What about the growth (NCI-H522 lung) of the same compound?
Its growth is 107%.

What about the growth (A549/ATCC NSCLC) of the same compound?
Its growth is 107%.

And the growth (786-0 renal)?
The growth was 103%.

And the growth (COLO 205 colon)?
Its growth is 111%.

And the growth (DU-145 prostate)?
The growth was 113%.

What about the growth (K-562 leukemia) of the same compound?
The growth was 134%.

And the growth (MALME-3M melanoma)?
The growth was 96.9%.

What about the growth (MDA-MB-231 breast) of the same compound?
The growth was 117%.

What about the growth (RXF 393 renal) of the same compound?
The growth was 105%.

And the growth (SF-268 CNS)?
Its growth is 105%.

What about the growth (SF-295 CNS) of the same compound?
The growth was 109%.

And the growth (SF-539 CNS)?
The growth was 96.2%.

What about the growth (UACC-257 melanoma) of the same compound?
Its growth is 101%.

And the growth (M14 melanoma)?
The growth was 94%.

Which growth (NCI-H23 lung) does the source give for O=C(O)Cc1cccc2ccccc12 here?
Its growth is 121%.

And the growth (NCI-H226 lung)?
Its growth is 117%.

What about the growth (NCI-H322M lung) of the same compound?
Its growth is 105%.

And the growth (HOP-62 NSCLC)?
Its growth is 106%.

What about the growth (NCI-H460 lung) of the same compound?
Its growth is 109%.

And the growth (HOP-92 NSCLC)?
Its growth is 103%.

And the growth (NCI-H522 lung)?
Its growth is 95.7%.

What about the growth (A549/ATCC NSCLC) of the same compound?
Its growth is 99.8%.

What about the growth (786-0 renal) of the same compound?
Its growth is 111%.

What about the growth (COLO 205 colon) of the same compound?
The growth was 113%.

What about the growth (DU-145 prostate) of the same compound?
Its growth is 115%.

And the growth (K-562 leukemia)?
The growth was 96.4%.

And the growth (MALME-3M melanoma)?
The growth was 116%.

What about the growth (MDA-MB-231 breast) of the same compound?
Its growth is 123%.

What about the growth (RXF 393 renal) of the same compound?
The growth was 117%.

What about the growth (SF-268 CNS) of the same compound?
Its growth is 109%.

What about the growth (SF-295 CNS) of the same compound?
Its growth is 110%.

What about the growth (SF-539 CNS) of the same compound?
The growth was 108%.

What about the growth (UACC-257 melanoma) of the same compound?
The growth was 90.4%.

What about the growth (M14 melanoma) of the same compound?
The growth was 103%.

Which growth (NCI-H23 lung) does the source give for O=C1C=Cc2ccccc2/C1=C/c1[nH]c(=O)[nH]c1O here?
The growth was 51.7%.

What about the growth (NCI-H226 lung) of the same compound?
The growth was 45.2%.

And the growth (NCI-H322M lung)?
Its growth is 57.8%.

And the growth (HOP-62 NSCLC)?
The growth was 41.3%.

What about the growth (NCI-H460 lung) of the same compound?
The growth was 84.8%.

What about the growth (HOP-92 NSCLC) of the same compound?
Its growth is 45.9%.

And the growth (NCI-H522 lung)?
The growth was -17.7% (active).

And the growth (A549/ATCC NSCLC)?
The growth was 82%.

And the growth (786-0 renal)?
Its growth is 27.6%.

What about the growth (COLO 205 colon) of the same compound?
The growth was 34.3%.

And the growth (DU-145 prostate)?
The growth was 54.5%.

What about the growth (K-562 leukemia) of the same compound?
The growth was 26%.

And the growth (MALME-3M melanoma)?
Its growth is 23.5%.

And the growth (MDA-MB-231 breast)?
Its growth is 62.6%.

And the growth (RXF 393 renal)?
The growth was 34.2%.

And the growth (SF-268 CNS)?
The growth was 55.2%.

What about the growth (SF-295 CNS) of the same compound?
Its growth is 28.9%.

What about the growth (SF-539 CNS) of the same compound?
The growth was 17.6%.

And the growth (UACC-257 melanoma)?
Its growth is 2.03% (active).

What about the growth (M14 melanoma) of the same compound?
Its growth is 22.3%.

With C/C(=N\Nc1ccc([N+](=O)[O-])cc1[N+](=O)[O-])c1ccc(Br)cc1 as the compound, how does the growth (NCI-H23 lung) read?
The growth was 103%.

What about the growth (NCI-H226 lung) of the same compound?
Its growth is 96.6%.

And the growth (NCI-H322M lung)?
Its growth is 106%.

And the growth (HOP-62 NSCLC)?
Its growth is 108%.

What about the growth (NCI-H460 lung) of the same compound?
The growth was 99.2%.

What about the growth (HOP-92 NSCLC) of the same compound?
Its growth is 94.5%.

And the growth (NCI-H522 lung)?
Its growth is 85.5%.

And the growth (A549/ATCC NSCLC)?
The growth was 84.8%.

What about the growth (786-0 renal) of the same compound?
Its growth is 99.4%.

What about the growth (COLO 205 colon) of the same compound?
The growth was 104%.

What about the growth (DU-145 prostate) of the same compound?
The growth was 103%.

What about the growth (K-562 leukemia) of the same compound?
Its growth is 98.7%.

What about the growth (MALME-3M melanoma) of the same compound?
Its growth is 107%.

And the growth (MDA-MB-231 breast)?
Its growth is 91.5%.

What about the growth (RXF 393 renal) of the same compound?
The growth was 106%.

What about the growth (SF-268 CNS) of the same compound?
The growth was 97.2%.

What about the growth (SF-295 CNS) of the same compound?
The growth was 94.4%.

What about the growth (SF-539 CNS) of the same compound?
The growth was 106%.

And the growth (UACC-257 melanoma)?
The growth was 87.9%.

And the growth (M14 melanoma)?
Its growth is 106%.

Which results are given for CCCCCCCCNC(=O)C(C)C?
growth (NCI-H23 lung): 94.6%; growth (NCI-H226 lung): 96.4%; growth (NCI-H322M lung): 107%; growth (HOP-62 NSCLC): 104%; growth (NCI-H460 lung): 98.3%; growth (HOP-92 NSCLC): 90%; growth (NCI-H522 lung): 92.5%; growth (A549/ATCC NSCLC): 102%; growth (786-0 renal): 107%; growth (COLO 205 colon): 108%; growth (DU-145 prostate): 105%; growth (K-562 leukemia): 108%; growth (MALME-3M melanoma): 106%; growth (MDA-MB-231 breast): 109%; growth (RXF 393 renal): 93%; growth (SF-268 CNS): 104%; growth (SF-295 CNS): 100%; growth (SF-539 CNS): 96.9%; growth (UACC-257 melanoma): 108%; growth (M14 melanoma): 95.5%

For Cc1ccc(Cc2ccc(C)cc2)cc1, which growth (NCI-H23 lung) is on record?
The growth was 106%.

And the growth (NCI-H226 lung)?
The growth was 100%.

And the growth (NCI-H322M lung)?
The growth was 98.3%.

And the growth (HOP-62 NSCLC)?
Its growth is 98.1%.

And the growth (NCI-H460 lung)?
Its growth is 111%.

And the growth (HOP-92 NSCLC)?
Its growth is 97.5%.

What about the growth (NCI-H522 lung) of the same compound?
Its growth is 95.3%.

What about the growth (A549/ATCC NSCLC) of the same compound?
Its growth is 102%.

And the growth (786-0 renal)?
The growth was 96.1%.

And the growth (COLO 205 colon)?
Its growth is 107%.

And the growth (DU-145 prostate)?
The growth was 107%.

And the growth (K-562 leukemia)?
The growth was 101%.

What about the growth (MALME-3M melanoma) of the same compound?
The growth was 86.9%.

And the growth (MDA-MB-231 breast)?
The growth was 123%.

What about the growth (RXF 393 renal) of the same compound?
Its growth is 99%.

And the growth (SF-268 CNS)?
The growth was 106%.

What about the growth (SF-295 CNS) of the same compound?
The growth was 101%.

What about the growth (SF-539 CNS) of the same compound?
Its growth is 106%.

And the growth (UACC-257 melanoma)?
The growth was 93.3%.

What about the growth (M14 melanoma) of the same compound?
The growth was 99.6%.

How did the growth (NCI-H23 lung) turn out when CCCCCCCCCCC(=O)CCCCCCCCCC was run?
Its growth is 102%.

And the growth (NCI-H226 lung)?
The growth was 103%.

What about the growth (NCI-H322M lung) of the same compound?
The growth was 109%.

And the growth (HOP-62 NSCLC)?
The growth was 92.3%.

And the growth (NCI-H460 lung)?
Its growth is 102%.

And the growth (HOP-92 NSCLC)?
Its growth is 148%.

What about the growth (NCI-H522 lung) of the same compound?
Its growth is 96.7%.

What about the growth (A549/ATCC NSCLC) of the same compound?
The growth was 98.4%.

And the growth (786-0 renal)?
Its growth is 99.1%.

What about the growth (COLO 205 colon) of the same compound?
The growth was 107%.

And the growth (DU-145 prostate)?
Its growth is 111%.

And the growth (K-562 leukemia)?
The growth was 103%.

And the growth (MALME-3M melanoma)?
The growth was 99.1%.

And the growth (MDA-MB-231 breast)?
Its growth is 119%.

And the growth (RXF 393 renal)?
The growth was 113%.

What about the growth (SF-268 CNS) of the same compound?
Its growth is 108%.

What about the growth (SF-295 CNS) of the same compound?
Its growth is 93.7%.

And the growth (SF-539 CNS)?
Its growth is 98.1%.

And the growth (UACC-257 melanoma)?
Its growth is 101%.

And the growth (M14 melanoma)?
The growth was 99.9%.

Which growth (NCI-H23 lung) does the source give for O=C(O)c1cccc(-n2ncc(Cl)c(Cl)c2=O)c1 here?
Its growth is 107%.

And the growth (NCI-H226 lung)?
Its growth is 101%.

What about the growth (NCI-H322M lung) of the same compound?
The growth was 117%.

And the growth (HOP-62 NSCLC)?
Its growth is 100%.

What about the growth (NCI-H460 lung) of the same compound?
The growth was 101%.

What about the growth (HOP-92 NSCLC) of the same compound?
Its growth is 112%.

What about the growth (NCI-H522 lung) of the same compound?
The growth was 36%.

And the growth (A549/ATCC NSCLC)?
The growth was 102%.

What about the growth (786-0 renal) of the same compound?
The growth was 109%.

What about the growth (COLO 205 colon) of the same compound?
The growth was 117%.

What about the growth (DU-145 prostate) of the same compound?
Its growth is 114%.

And the growth (K-562 leukemia)?
Its growth is 109%.

And the growth (MALME-3M melanoma)?
The growth was 106%.

What about the growth (MDA-MB-231 breast) of the same compound?
The growth was 103%.

And the growth (RXF 393 renal)?
Its growth is 118%.

What about the growth (SF-268 CNS) of the same compound?
The growth was 108%.

What about the growth (SF-295 CNS) of the same compound?
Its growth is 102%.

What about the growth (SF-539 CNS) of the same compound?
The growth was 101%.

What about the growth (UACC-257 melanoma) of the same compound?
The growth was 89.2%.

What about the growth (M14 melanoma) of the same compound?
The growth was 101%.
